# Results taken from PubChem BioAssay AID504467 (National Center for Advancing Translational Sciences (NCATS), 2011).
# The campaign covered roughly 330,000 compounds. About 7,700 (2.3%) were called active. About 26% were inconclusive and are not listed. Calls come from the whole dose curve; as a rule, active = well fitted inhibition curve with a large enough effect; inconclusive = small, poorly fitted or top-dose-only effect, or effect the other way; inactive = flat fitted curve, though single readings scatter. The entries come from a sample that favours actives as a whole.
# Assay: qHTS screen for small molecules that inhibit ELG1-dependent DNA repair in human embryonic kidney (HEK293T) cells expressing luciferase-tagged ELG1; note: nearly all actives have a fitted effect of over 55% in size
# Details: HEK293T ELG1-luciferase reporter, luminescence, 16 h, DNA damage induced by 5-fluorouridine; series mostly up to 46.1 µM; activity change, negative = inhibition: at the top concentration
# Procedure, shortened: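 Cells (2,000 per well) received 5-fluorouridine plus test compound or DMSO and were incubated 16 hr at 37 °C, 5% CO2. Luciferase activity was read by luminescence 30 min after ONE-Glo addition; signal suppression marked inhibition of damage-induced ELG1 function.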
# % is set by controls: 0 for no effect and ±100 for the full control effect; potency is the fitted concentration of half-maximal effect.
Structure (SMILES),"activity change, negative = inhibition",Potency
CCCCn1c(SCC(=O)NCCc2ccc(OC)c(OC)c2)nc2c1c(=O)n(C)c(=O)n2C,1.48% (inactive),
Oc1ccc(N=Cc2c(O)ccc3ccccc23)cc1,-21.1% (inactive),
COC(=O)c1cc(S(=O)(=O)N2CCN(c3cc(C)ccc3C)CC2)c[nH]1,-6.27% (inactive),
O=C(NCCc1c[nH]c2ccccc12)C1CCN(Cc2ccc(Br)cc2)CC1,-14% (inactive),
C#CCOCCOCCOCCNc1nc(N2CCN(C(=O)[C@H](CCC(=O)O)n3cc(CN)nn3)CC2)nc(N2CCN(C(=O)[C@H](CCC(=O)O)n3cc(CN)nn3)CC2)n1,7.9% (inactive),
COC(=O)c1cccc(C(=O)N2CCC(CCC(=O)NCc3ccc(F)cc3)CC2)c1,-2.27% (inactive),
Cc1cccc2cc(CN(C(=O)c3cccs3)c3ccccc3)c(=O)[nH]c12,-1.66% (inactive),
COc1cc(C(=O)NCC(=O)N2CC=C(c3ccccc3)CC2)cc(OC)c1OC,0% (inactive),
Cc1cccc2nc(CSc3nc4[nH]ncc4c(=O)n3-c3cccc(Cl)c3)cc(=O)n12,,20.6 µM (active)
O=S1(=O)CCOC[C@H](CC2CCCCC2)N1Cc1ccc(F)cc1,8.78% (inactive),
Cc1ccccc1NC(=O)Nc1ccccc1N1CCCCC1,,18.3 µM (active)
COc1ccc(CCNC(=O)CSCc2ccc(Br)cc2)cc1OC,-25.8% (inactive),
Cc1ccc(Br)c(NS(=O)(=O)c2cccc(C(=O)N3CCNC(=O)C3)c2)c1,11.5% (inactive),
COc1ccc(C(=O)C2CCCN(S(=O)(=O)c3cccc(C)c3)C2)c(C)c1 (centres undefined),-11.6% (inactive),
CCOC(=O)c1c(C)[nH]c2c1-c1ccccc1C(=O)C2=O,,2.91 µM (active)
Cc1ccc(Cl)c(OCC(=O)N(C)CC(=O)Nc2ccc(N3CCOCC3)cc2)c1,-12.8% (inactive),
CCN(CC)S(=O)(=O)c1cc(C(=O)Nc2cc(S(=O)(=O)N3CCOCC3)ccc2N2CCCC2)ccc1F,-9.98% (inactive),
N#CC1=C(SCc2ccccc2)NC(=O)C(C#N)C12CCCC2 (centres undefined),,14.6 µM (active)
COc1cc(/C=N/NC(=O)c2cccnc2)ccc1OC(=O)c1cccc(Br)c1,0.26% (inactive),
CCOc1ccccc1OCC(=O)Nc1ccccc1C(=O)NC1CC1,-13.3% (inactive),
O=C(NNS(=O)(=O)c1c(F)cc(F)c(Cl)c1F)C12CC3CC(CC(C3)C1)C2,-2.47% (inactive),
O=C(CSc1nc2[nH]ncc2c(=O)n1-c1ccccc1)N1CCCc2ccccc21,1.87% (inactive),
Cn1c(=O)n(C)c2cc(S(=O)(=O)Nc3ccc(F)cc3)ccc21,-1.4% (inactive),
COc1ccccc1CNC(=O)[C@@H]1CCCN1C(=O)[C@@H]1Cc2ccccc2CN1C(=O)OC(C)(C)C,12.9% (inactive),
C=CCC[C@@H](Cc1ccc(F)cc1)C(=O)OC[C@@H](C)NC(=O)[C@H](CC=C)CC(=O)N(CCO)Cc1ccccc1,0% (inactive),

Structure (SMILES),"activity change, negative = inhibition",Potency
Cc1cc(Br)ccc1NC(=O)c1cnc(N2CCN(c3ccccn3)CC2)c2ccccc12,,11.6 µM (active)
Cc1ccc(NC(=O)CCC(=O)N2CCC(c3ccccc3)=N2)cc1S(=O)(=O)N1CCCCC1,18.5% (inactive),
O=C1C=C(c2cccc(Cl)c2)C[C@@H](c2ccc(F)cc2)C1,3.63% (inactive),
CN[C@H](C(=O)NC[C@H]1O[C@@H](n2cnc3c(N)ncnc32)[C@H](O)[C@@H]1O)[C@@H](C)OCc1ccccc1,23.4% (inactive),
Cn1c(=O)c2sccc2n(Cc2ccc(Br)cc2)c1=O,16.2% (inactive),
COc1ccc(NC(=S)NC2CCS(=O)(=O)C2)cc1 (centres undefined),-1.15% (inactive),
O=C(Nc1ccc(N2CCN(C(=O)c3ccccc3)CC2)c(Cl)c1)c1cccnc1,,8.2 µM (active)
CCOc1ccc(CC(=O)NC2CCN(Cc3ccccc3)CC2)cc1,-9.53% (inactive),
COc1ccc(CC(=O)N[C@@H]2c3cc(OC)c(OC)cc3C[C@H]2OCc2ccccc2)cc1,-4.29% (inactive),
COC(=O)c1cc(-c2cccs2)nc2ccccc12,2.19% (inactive),
Cn1nccc1CNC(=O)c1ccnn1C,-1.3% (inactive),
CCOC(=O)N1CCN(C(=O)c2ccc(S(=O)(=O)Nc3cccc(C(F)(F)F)c3)cc2)CC1,-25.5% (inactive),
CN1CCC(N(C)S(=O)(=O)c2ccc(NC(=O)c3cccc(C#N)c3)cc2)CC1,0.329% (inactive),
COC(=O)C1=C(C)NC2=C(C(=O)c3ccccc32)C1c1ccc(-c2ccc(C(=O)O)cc2)o1 (centres undefined),,20.6 µM (active)
Cc1ccc(NC(=O)C/C(N)=N/O)cc1Cl,0.53% (inactive),
CCOc1ccccc1-c1cc(C(=O)N/N=C(\C)c2cccnc2)c2ccccc2n1,-12.8% (inactive),
Cc1ccccc1CSCCNC(=O)c1ccc(Cl)c(S(=O)(=O)N2CCOCC2)c1,,18.4 µM (active)
CCN(CC(=O)Nc1cccc(S(=O)(=O)N2CCCCC2)c1)Cc1ccccc1,-1.55% (inactive),
CN(C)C(CNC(=O)Cc1ccc([N+](=O)[O-])cc1)c1ccccc1 (centres undefined),13.3% (inactive),
CCOC(=O)c1ccc(N/C(=N/S(=O)(=O)c2ccccc2)c2ccccc2)cc1,-24.7% (inactive),
COc1ccc(NC(=O)CSc2nnc(-c3cccs3)n2Cc2ccco2)cc1OC,,20.6 µM (active)
CC(=O)N1CCCc2cc(S(=O)(=O)N3CCCC(C(=O)N4CCN(c5cccc(Cl)c5)CC4)C3)ccc21 (centres undefined),,20.6 µM (active)
C/C(=N\NC(=O)CNc1cccc2ccccc12)c1ccc(Br)s1,6.87% (inactive),
O=C(CN1C(=O)c2cccc3cccc(c23)C1=O)N1CCCCC1,-4.51% (inactive),
